Consider 38 compounds from PubChem BioAssay (NCATS).

A short description of assay [1]: Viability qHTS for spleen associated tyrosine kinase inhibitor (SYKi) naive MV4-11 cells (AID 1963823). Further: nearly all actives have a fitted effect of over 40% in size. The gist of the method:
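CellTiter-Glo luminescence, 10 min room-temperature incubation, gave viability. Cells: naive MV4-11 (500/well), treated 72 hr at 37 C, 5% CO2.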

Assay [2] in a line: Viability qHTS for spleen associated tyrosine kinase inhibitor (SYKi) drug resistant MV4-11 cells (AID 1963824). Further: nearly all actives have a fitted effect of over 35% in size. Summed up:
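SYK-inhibitor-resistant MV4-11 AML cells were seeded at 500 per well onto compound and cultured 72 hours (37 °C, 5% CO2). CellTiter-Glo was then added, and after 10 min at room temperature, luminescence gave viability.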

Assay [3] in a line: Cellular viability qHTS for adrenocortical cancer (ACC) cell line SW-13 (AID 1963989). Further: nearly all actives have a fitted effect of over 65% in size.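 On activity (max response): cells grown in serum-free medium with ITS supplement; on the % scale 0 is the no-effect control and ±100 the full control effect.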 To be noted: SW-13 ACC cells viability, CellTiter-Glo, 48 h; activity (max response): hits give low values. Summed up:
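Luminescent ATP read-out (CellTiter-Glo, 20 min at room temperature) measured metabolically competent SW-13 cells after 48 h compound treatment. Final concentrations spanned up to 46 uM; bortezomib served as positive control.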

The nature of assay [4]: Cellular viability qHTS for adrenocortical cancer (ACC) cell line NCI-H295R (AID 1963990). Further: nearly all actives have a fitted effect of over 60% in size.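 On activity change, negative = viability loss: 0% = DMSO only wells and -100% = full killing with cytotoxic reference compound.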 Summed up:
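IC50 and maximal efficacy derive from four-parameter logistic modelling of titration curves, with reads scaled between DMSO-only wells (0%) and doxorubicin hydrochloride (100% inhibition). Compounds spanned up to 46 uM over 48 h.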

“And” between values parts separate entries of the source, which are not always exact repeats. Equal values may be shown once. Inconclusive results are not listed. Unmarked numbers belong to inactive results. The source made the active and inactive calls. The call rests on the fitted dose curve; in most records, active means well fitted curve in the direction sought with a large enough effect; inconclusive means small, poorly fitted or top-dose-only effect, or another doubt; inactive means no such curve, though single readings can be large; an effect the other way counts as inactive or inconclusive.
Potency means the concentration at half of the fitted maximal effect.

For `O=C(NO)c1ccc(C2=Nc3ccccc3Oc3ccccc32)cc1`, the Potency in assay [1] is 3.32 µM (active); in assay [2], 2.95 µM (active); in assay [3] it was 22.4 µM (active); in assay [4], 5.01 µM (active).
With `CC(C)(Oc1ccc(C2CC2(Cl)Cl)cc1)C(=O)O` (configuration not stated), the Potency entry in assay [1], in assay [2] and in assay [4] was “inactive” each time. Also, the activity (max response) in assay [3] is 13.8% and -14.2%.
As to `C=CCc1cccc(/C=N/NC(=O)CN2CCN(Cc3ccccc3)CC2)c1O`, the Potency is 7.42 µM (active) in assay [1], 6.61 µM (active) in assay [2], 8.91 µM (active) in assay [3] and 10 µM (active) in assay [4].
In the case of `CC(C)(NS(=O)(=O)c1ccc2c(Cl)cnc(N=C(N)N)c2c1)C(=O)O`, the Potency result in assay [1], in assay [2] and in assay [4] was “inactive” each time. Also, the activity (max response) in assay [3] is 5.36%.
For the compound `Cc1cc(O)c(C)c(C)c1O`, the Potency entry in assay [1], in assay [2] and in assay [4] was “inactive” throughout. For the same compound, in assay [3], the activity (max response) is 6.25%.
With `C[N+](C)(C)CCCCCC[N+](C)(C)C`, the Potency entry in assay [1], in assay [2] and in assay [4] was “inactive” each time. Moreover, in assay [3], the activity (max response) was 10.1%.
As for `O=C1Nc2nc(-c3c(O)cccc3OCC3CC3)cc([C@@H]3CCCNC3)c2CO1`, the Potency in assay [1] is 2.91 µM (active); in assay [2], 4.11 µM (active) and 5.25 µM (active); in assay [3], 22.4 µM (active); in assay [4], 17.8 µM (active).
Turning to `CO/N=C(\C(=O)O)c1csc(NC(=O)CCl)n1`, the Potency result in assay [1], in assay [2] and in assay [4] was “inactive” throughout. Further, the activity (max response) in assay [3] was 13%.
With `CCC(=O)NS(=O)(=O)c1ccc(-c2c(-c3ccccc3)noc2C)cc1`, the Potency entry in assay [1] and in assay [4] was “inactive” in each case. Moreover, the Potency in assay [2] was 8.2 µM (active). Further, the activity (max response) in assay [3] is -1.9%.
On to `CC(=O)Nc1ccc(OC(=O)c2ccccc2OC(C)=O)cc1`, for which the Potency entry in assay [1], in assay [2] and in assay [4] was “inactive” throughout. In assay [3], the activity (max response) is 8.82%.
In the case of `CN(C)CCOc1ccc(-c2nc(-c3ccc4c(c3)CC/C4=N\O)c(-c3ccncc3)[nH]2)cc1`, the Potency in assay [1] was 7.42 µM (active); in assay [2] it was 5.9 µM (active); in assay [3], 31.6 µM (active); in assay [4], 28.2 µM (active).
The like results for `CCC1CCCCN1C(=O)n1ncc(C(O)(c2ccccc2)c2ccccc2)n1` (configuration not stated) were, in that order, 11.8 µM (active), 5.25 µM (active), 15.8 µM (active) and 28.2 µM (active).
For `Cc1ccc2c(Cl)cc(Cl)c(O)c2n1`, the Potency entry in assay [1], in assay [2] and in assay [4] was “inactive” each time. Besides, the activity (max response) in assay [3] is 9.37%.
In the case of `COCCOC(=O)N1CCN(S(=O)(=O)c2cc(F)c(Oc3ccc(Cl)cc3)c(F)c2)C(C(=O)NO)C1` (configuration not stated), the Potency in assay [1] was 5.9 µM (active); in assay [2], 5.9 µM (active); in assay [3], 5.01 µM (active); in assay [4], 2.82 µM (active).
In the case of `O=C1OC(COc2ccccc2[N+](=O)[O-])CC1Cc1ccccc1` (configuration not stated), the Potency entry in assay [1] and in assay [4] was “inactive” throughout. Further, in assay [2], the Potency was 13.2 µM (active). Besides, the activity (max response) in assay [3] is -13.4%.
Consider `Cc1c(NC(C)C)c(=O)n(-c2ccccc2)n1C`, for which the Potency result in assay [1], in assay [2] and in assay [4] was “inactive” throughout. Further, the activity (max response) in assay [3] was 8.03%.
As to `C=CC(=O)N1CC/C(=C\c2ccc(F)c([N+](=O)[O-])c2)C(=O)/C(=C/c2ccc(F)c([N+](=O)[O-])c2)C1`, the Potency in assay [1] is 0.0332 µM (active); in assay [2], 0.0332 µM (active); in assay [3] it was 0.794 µM (active); in assay [4], 0.316 µM (active).
On to `O=C(/C=C/c1ccc(CN(CCO)CCc2c[nH]c3ccccc23)cc1)NO`, for which the Potency is 0.0742 µM (active) in assay [1], 0.059 µM (active) in assay [2], 0.708 µM (active) in assay [3] and 0.562 µM (active) in assay [4].
As for `CC1(C)[C@@H]2CC[C@@]1(C)C(=O)C2`, the Potency result in assay [1], in assay [2] and in assay [4] was “inactive” in each case. Also, the activity (max response) in assay [3] is 10.1%.
Turning to `Cc1cc(-c2cc(OC(=O)c3ccccc3)ccc2Cl)cc2nnc(Nc3ccc(OCCN4CCCC4)cc3)nc12`, the Potency in assay [1] was 2 µM (active); in assay [2], 1.59 µM (active). Also, the activity (max response) in assay [3] was 9.34%. Moreover, the Potency entry in assay [4] is “inactive”.
The like results for `CCN[C@H]1CN(CCCOC)S(=O)(=O)c2sc(S(N)(=O)=O)cc21` were, in that order, “inactive”, “inactive”, 7.66% and “inactive”.
As to `CN[C@H]1CC[C@@H](c2ccc(Cl)c(Cl)c2)c2ccccc21`, the Potency in assay [1] is 6.61 µM (active); in assay [2], 7.42 µM (active); in assay [3], 20.6 µM (active) and 28.2 µM (active); in assay [4] it was 4.61 µM (active) and 8.91 µM (active).
As to `Cc1cccn2c(=O)c(-c3nnn[nH]3)cnc12`, the Potency result in assay [1], in assay [2] and in assay [4] was “inactive” each time. For the same compound, the activity (max response) in assay [3] was -1.53%.
For the compound `CC[C@]12C=CCN3CC[C@@]4(c5cc([C@@]6(C(=O)OC)C[C@H]7C[C@@H](C(C)(F)F)CN(Cc8c6[nH]c6ccccc86)C7)c(OC)cc5N(C)[C@H]4[C@@](O)(C(=O)OC)[C@@H]1OC(C)=O)[C@@H]32`, the Potency in assay [1] is 0.0555 µM (active); in assay [2], 0.0494 µM (active); in assay [3] it was 0.123 µM (active); in assay [4], 0.548 µM (active).
For the compound `Cc1onc(-c2c(Cl)cccc2Cl)c1C(=O)Cl`, the Potency entry in assay [1], in assay [2] and in assay [4] was “inactive” each time. Besides, in assay [3], the activity (max response) is 17.1%.
Regarding `CCC(Cc1c(I)cc(I)c(N)c1I)C(=O)O` (configuration not stated), the Potency entry in assay [1], in assay [2] and in assay [4] was “inactive” in each case. The activity (max response) in assay [3] is 1.75%.
Turning to `O=C(O)/C=C/c1ccc(Cn2ccnc2)cc1`, the Potency entry in assay [1], in assay [2] and in assay [4] was “inactive” each time. In addition, the activity (max response) in assay [3] was 7.34% and 4.34%.
Turning to `COc1ccc2cc1Oc1cc3c(cc1OC)CC[N+](C)(C)[C@H]3Cc1ccc(cc1)Oc1c(OC)c(OC)cc3c1[C@@H](C2)[N+](C)(C)CC3`, the Potency entry in assay [1], in assay [2] and in assay [4] was “inactive” each time. In addition, the activity (max response) in assay [3] is 15.7%.
Take `CCCC1(CCC)CCC2(CCN(CCCN(CC)CC)C2)CC1`: the Potency was 2.35 µM (active) in assay [1], 2.31 µM (active) in assay [2], 3.55 µM (active) in assay [3] and 6.31 µM (active) in assay [4].
The matching figures for `OCCN1CCN(CCCN2c3ccccc3Sc3ccc(Cl)cc32)CC1`: 11.9 µM (active), 8.41 µM (active), 6.51 µM (active) and 2.59 µM (active).
For `COc1cc2c(cc1OC)CN(CCc1ccc(-n3nnc(-c4cc(OC)c(OC)cc4NC(=O)c4cc(=O)c5ccccc5o4)n3)cc1)CC2`, the viability (% of control) in assay [1] is 79.1% [at 0.588 µM]. Further, the viability, % of control in assay [2] was 98% [at 0.588 µM]. In addition, the activity (max response) in assay [3] is -2.39%. In addition, in assay [4], the activity change, negative = viability loss was -5.76% [at 0.587 µM].
With `CCC(C(=O)OCCOCCN(CC)CC)c1ccccc1` (configuration not stated), the Potency entry in assay [1], in assay [2] and in assay [4] was “inactive” in each case. For the same compound, in assay [3], the activity (max response) was -6.83%.
As for `CC(=O)O[C@]1(C(C)=O)CC[C@H]2[C@@H]3C[C@H](C)C4=CC(=O)CC[C@]4(C)[C@H]3CC[C@@]21C`, the Potency is 8.41 µM (active) and 13.2 µM (active) in assay [1]; 9.44 µM (active) and 13.2 µM (active) in assay [2]. Further, the activity (max response) in assay [3] is -20.8%. Moreover, in assay [4], the Potency entry was “inactive”.
Regarding `Cc1cc(OCCCc2c3n(c4c(-c5c(C)nn(C)c5C)c(Cl)ccc24)[C@H](C)CN(c2cn(C)c4ccc(C(=O)O)cc24)C3=O)cc(C)c1Cl`, the Potency was 0.742 µM (active) in assay [1], 0.662 µM (active) in assay [2], 2 µM (active) in assay [3] and 2 µM (active) in assay [4].
Regarding `CCS(=O)(=O)N1CCN(c2ccc(Nc3ncc(C(N)=O)c(NC4CC4)n3)cc2)CC1`, the Potency in assay [1] was 130 nM (active) and 332 nM (active); in assay [2], 184 nM (active) and 525 nM (active); in assay [3], 22.4 µM (active); in assay [4], 10 µM (active).
As for `CC(=O)N1CCC[C@H]1C(=O)N[C@@H](Cc1cnc[nH]1)C(=O)N[C@@H](CO)C(=O)N[C@@H](CS)C(=O)N[C@@H](CC(N)=O)C(N)=O`, the Potency entry in assay [1], in assay [2] and in assay [4] was “inactive” in each case. Moreover, the activity (max response) in assay [3] is -17.6%.
With `CC(=O)CC(c1ccc([N+](=O)[O-])cc1)c1c(O)c2ccccc2oc1=O` (configuration not stated), the Potency result in assay [1], in assay [2] and in assay [4] was “inactive” each time. Also, the activity (max response) in assay [3] was -8%.
With `Cc1nc(-c2cccnc2)sc1C(=O)Nc1ccccc1-c1cn2c(CN3CCOCC3)csc2n1`, the Potency entry in assay [1], in assay [2] and in assay [4] was “inactive” throughout. Moreover, the activity (max response) in assay [3] was -5.59%.
